Test [1] deals with Protein kinase C gamma type (Homo sapiens) (UniProt P05129). Particulars: at 1 µM.
Test [2] has as its target T1, Protein kinase C iota type (Homo sapiens) (UniProt P41743).
T1 sequence (whole entry): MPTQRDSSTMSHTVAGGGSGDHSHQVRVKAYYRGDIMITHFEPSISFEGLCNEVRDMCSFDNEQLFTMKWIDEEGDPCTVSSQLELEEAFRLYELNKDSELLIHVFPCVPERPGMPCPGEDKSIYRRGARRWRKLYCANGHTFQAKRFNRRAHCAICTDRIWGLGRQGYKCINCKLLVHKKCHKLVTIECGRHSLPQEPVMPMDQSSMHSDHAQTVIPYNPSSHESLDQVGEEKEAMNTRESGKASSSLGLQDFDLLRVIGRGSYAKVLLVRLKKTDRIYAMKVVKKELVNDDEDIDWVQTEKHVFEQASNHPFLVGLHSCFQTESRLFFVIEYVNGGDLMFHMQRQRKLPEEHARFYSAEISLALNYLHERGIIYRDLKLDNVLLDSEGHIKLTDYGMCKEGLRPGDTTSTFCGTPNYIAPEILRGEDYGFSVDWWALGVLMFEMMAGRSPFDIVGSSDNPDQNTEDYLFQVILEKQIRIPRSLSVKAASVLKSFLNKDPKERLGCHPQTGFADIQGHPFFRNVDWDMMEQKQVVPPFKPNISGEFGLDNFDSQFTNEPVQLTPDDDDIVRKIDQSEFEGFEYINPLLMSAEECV
The following applies: at 0.1 µM.

In test [3] the target is T1, Protein kinase C iota type (Homo sapiens). Particulars: at 1 µM.
Test [4] concerns the target Protein kinase C theta type (Homo sapiens) (UniProt Q04759). The following applies: at 0.1 µM.
The target is the same in test [5]. The following applies: at 1 µM.
In test [6] the target is Protein kinase C beta type (Homo sapiens) (UniProt P05771). The following applies: at 0.1 µM.
The target is the same in test [7]. Particulars: at 1 µM.
Test [8] addresses T2, Serine/threonine-protein kinase D1 (Homo sapiens) (UniProt Q15139).
T2 sequence (whole entry): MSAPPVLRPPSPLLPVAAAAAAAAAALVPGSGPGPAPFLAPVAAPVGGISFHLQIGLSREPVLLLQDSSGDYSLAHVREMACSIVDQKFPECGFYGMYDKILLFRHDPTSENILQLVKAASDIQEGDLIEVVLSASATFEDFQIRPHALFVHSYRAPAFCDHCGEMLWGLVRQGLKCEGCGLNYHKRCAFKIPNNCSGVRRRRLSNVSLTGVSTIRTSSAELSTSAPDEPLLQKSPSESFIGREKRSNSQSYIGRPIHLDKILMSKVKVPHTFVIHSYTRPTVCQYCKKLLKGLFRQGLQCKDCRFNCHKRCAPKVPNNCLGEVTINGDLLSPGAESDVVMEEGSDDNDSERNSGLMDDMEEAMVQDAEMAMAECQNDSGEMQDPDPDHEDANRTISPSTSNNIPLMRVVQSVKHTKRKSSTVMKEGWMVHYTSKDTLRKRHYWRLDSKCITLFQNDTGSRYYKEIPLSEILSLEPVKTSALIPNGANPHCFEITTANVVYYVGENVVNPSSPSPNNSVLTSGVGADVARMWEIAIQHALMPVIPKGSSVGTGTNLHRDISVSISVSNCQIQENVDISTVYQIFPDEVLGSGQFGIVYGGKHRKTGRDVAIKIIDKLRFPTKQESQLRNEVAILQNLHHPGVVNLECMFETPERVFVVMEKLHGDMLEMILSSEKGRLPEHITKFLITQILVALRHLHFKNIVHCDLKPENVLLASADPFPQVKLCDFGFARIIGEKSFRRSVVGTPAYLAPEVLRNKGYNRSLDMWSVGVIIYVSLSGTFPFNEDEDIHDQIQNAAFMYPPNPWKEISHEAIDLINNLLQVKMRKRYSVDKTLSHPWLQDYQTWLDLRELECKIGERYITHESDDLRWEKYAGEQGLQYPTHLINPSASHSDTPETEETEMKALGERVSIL
The following applies: at 0.1 µM.

In test [9] the target is T2, Serine/threonine-protein kinase D1 (Homo sapiens). Particulars: at 1 µM.
Test [10] concerns the target T3, Serine/threonine-protein kinase D2 (Homo sapiens) (UniProt Q9BZL6).
T3 sequence (whole entry): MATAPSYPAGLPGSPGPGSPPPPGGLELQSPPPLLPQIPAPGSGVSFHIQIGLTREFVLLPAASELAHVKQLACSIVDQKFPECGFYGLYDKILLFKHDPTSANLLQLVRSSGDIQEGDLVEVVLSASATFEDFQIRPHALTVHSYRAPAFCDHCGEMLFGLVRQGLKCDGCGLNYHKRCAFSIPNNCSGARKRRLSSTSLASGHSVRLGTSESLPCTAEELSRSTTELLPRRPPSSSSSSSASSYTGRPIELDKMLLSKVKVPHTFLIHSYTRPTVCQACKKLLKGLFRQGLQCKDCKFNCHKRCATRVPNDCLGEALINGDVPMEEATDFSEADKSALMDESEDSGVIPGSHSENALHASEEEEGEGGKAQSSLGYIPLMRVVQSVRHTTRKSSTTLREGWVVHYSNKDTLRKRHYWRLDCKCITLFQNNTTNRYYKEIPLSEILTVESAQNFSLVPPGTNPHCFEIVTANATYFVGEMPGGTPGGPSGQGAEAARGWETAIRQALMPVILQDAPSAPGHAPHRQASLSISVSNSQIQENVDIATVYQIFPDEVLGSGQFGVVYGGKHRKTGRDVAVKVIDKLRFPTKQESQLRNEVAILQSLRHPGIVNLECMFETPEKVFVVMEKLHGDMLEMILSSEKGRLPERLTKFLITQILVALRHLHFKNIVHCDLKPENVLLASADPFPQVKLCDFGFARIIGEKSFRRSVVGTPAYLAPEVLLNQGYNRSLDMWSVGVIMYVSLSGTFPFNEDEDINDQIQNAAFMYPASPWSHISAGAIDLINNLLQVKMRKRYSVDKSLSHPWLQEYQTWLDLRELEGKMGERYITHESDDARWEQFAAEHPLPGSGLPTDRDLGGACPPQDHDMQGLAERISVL
Particulars: at 0.1 µM.

In test [11] the target is T3, Serine/threonine-protein kinase D2 (Homo sapiens). Particulars: at 1 µM.
The target of test [12] is T4, Serine/threonine-protein kinase D3 (Homo sapiens) (UniProt O94806).
T4 sequence (whole entry): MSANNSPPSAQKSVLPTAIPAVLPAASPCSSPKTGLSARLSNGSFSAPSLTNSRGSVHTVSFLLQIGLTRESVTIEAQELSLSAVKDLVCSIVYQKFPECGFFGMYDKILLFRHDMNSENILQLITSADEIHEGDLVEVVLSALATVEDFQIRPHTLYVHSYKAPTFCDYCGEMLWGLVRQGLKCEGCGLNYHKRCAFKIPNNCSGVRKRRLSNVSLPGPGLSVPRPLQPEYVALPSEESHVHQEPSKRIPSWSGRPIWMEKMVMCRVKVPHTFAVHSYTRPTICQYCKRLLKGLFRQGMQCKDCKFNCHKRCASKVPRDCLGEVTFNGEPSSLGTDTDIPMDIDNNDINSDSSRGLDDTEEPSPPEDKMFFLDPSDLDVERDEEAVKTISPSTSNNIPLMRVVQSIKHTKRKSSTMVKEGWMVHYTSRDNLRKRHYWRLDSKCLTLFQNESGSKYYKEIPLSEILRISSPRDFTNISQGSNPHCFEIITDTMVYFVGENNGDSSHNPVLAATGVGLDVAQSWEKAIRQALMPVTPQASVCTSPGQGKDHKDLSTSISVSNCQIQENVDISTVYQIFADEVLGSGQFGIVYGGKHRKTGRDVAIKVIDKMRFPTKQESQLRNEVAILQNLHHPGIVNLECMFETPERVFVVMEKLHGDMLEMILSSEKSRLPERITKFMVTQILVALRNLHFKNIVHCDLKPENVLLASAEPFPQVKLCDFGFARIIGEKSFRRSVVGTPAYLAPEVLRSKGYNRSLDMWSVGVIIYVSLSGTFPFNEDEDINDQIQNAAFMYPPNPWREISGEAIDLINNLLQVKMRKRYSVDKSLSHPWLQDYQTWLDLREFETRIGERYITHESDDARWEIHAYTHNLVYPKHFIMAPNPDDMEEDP
Particulars: at 0.1 µM.

Test [13] has as its target T4, Serine/threonine-protein kinase D3 (Homo sapiens). The following applies: at 1 µM.
The target in test [14] is T5, cGMP-dependent protein kinase 1 (Homo sapiens) (UniProt Q13976).
T5 sequence (whole entry): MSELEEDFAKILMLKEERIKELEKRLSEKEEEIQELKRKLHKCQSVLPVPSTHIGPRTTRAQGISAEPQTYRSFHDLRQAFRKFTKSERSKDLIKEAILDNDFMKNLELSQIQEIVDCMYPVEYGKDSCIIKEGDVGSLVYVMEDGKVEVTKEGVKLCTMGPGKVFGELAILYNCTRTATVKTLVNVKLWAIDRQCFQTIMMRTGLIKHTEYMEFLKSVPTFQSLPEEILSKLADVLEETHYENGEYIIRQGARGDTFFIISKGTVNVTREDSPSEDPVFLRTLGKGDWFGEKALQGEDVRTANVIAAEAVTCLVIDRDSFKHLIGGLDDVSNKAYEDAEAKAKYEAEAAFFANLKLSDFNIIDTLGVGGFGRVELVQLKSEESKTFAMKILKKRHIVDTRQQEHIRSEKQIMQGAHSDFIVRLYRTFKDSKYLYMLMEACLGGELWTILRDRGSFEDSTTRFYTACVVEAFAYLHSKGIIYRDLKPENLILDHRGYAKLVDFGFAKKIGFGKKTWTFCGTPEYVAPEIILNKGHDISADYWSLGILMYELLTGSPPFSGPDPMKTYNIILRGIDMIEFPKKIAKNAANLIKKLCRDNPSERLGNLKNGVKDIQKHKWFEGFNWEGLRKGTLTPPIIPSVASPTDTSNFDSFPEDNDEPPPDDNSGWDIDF
Particulars: at 0.1 µM.

In test [15] the target is T5, cGMP-dependent protein kinase 1 (Homo sapiens). The following applies: at 1 µM.
Test [16] deals with T6, cGMP-dependent protein kinase 2 (Homo sapiens) (UniProt Q13237).
T6 sequence (whole entry): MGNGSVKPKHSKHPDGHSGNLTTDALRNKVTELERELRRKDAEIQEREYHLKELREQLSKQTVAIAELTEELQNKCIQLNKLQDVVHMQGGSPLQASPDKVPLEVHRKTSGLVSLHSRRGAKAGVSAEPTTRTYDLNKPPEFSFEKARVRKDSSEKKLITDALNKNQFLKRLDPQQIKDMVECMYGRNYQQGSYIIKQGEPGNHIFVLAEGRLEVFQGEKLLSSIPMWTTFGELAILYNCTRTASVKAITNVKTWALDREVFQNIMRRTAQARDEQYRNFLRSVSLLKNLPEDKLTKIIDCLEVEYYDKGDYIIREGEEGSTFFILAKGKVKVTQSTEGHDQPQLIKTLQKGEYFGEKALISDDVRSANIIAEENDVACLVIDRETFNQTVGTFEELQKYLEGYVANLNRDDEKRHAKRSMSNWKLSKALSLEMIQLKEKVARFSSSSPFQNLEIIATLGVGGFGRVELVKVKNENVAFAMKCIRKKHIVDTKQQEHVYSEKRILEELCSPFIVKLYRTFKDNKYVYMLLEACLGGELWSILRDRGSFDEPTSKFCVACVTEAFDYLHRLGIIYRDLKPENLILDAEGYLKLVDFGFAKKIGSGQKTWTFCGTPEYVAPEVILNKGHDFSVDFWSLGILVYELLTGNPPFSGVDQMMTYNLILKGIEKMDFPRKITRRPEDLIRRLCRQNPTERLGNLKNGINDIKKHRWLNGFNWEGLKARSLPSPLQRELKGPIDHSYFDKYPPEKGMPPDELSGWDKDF
Particulars: at 0.1 µM.

Test [17] concerns the target T6, cGMP-dependent protein kinase 2 (Homo sapiens). The following applies: at 1 µM.
For test [18], the target named is T7, cAMP-dependent protein kinase catalytic subunit PRKX (Homo sapiens) (UniProt P51817).
T7 sequence (whole entry): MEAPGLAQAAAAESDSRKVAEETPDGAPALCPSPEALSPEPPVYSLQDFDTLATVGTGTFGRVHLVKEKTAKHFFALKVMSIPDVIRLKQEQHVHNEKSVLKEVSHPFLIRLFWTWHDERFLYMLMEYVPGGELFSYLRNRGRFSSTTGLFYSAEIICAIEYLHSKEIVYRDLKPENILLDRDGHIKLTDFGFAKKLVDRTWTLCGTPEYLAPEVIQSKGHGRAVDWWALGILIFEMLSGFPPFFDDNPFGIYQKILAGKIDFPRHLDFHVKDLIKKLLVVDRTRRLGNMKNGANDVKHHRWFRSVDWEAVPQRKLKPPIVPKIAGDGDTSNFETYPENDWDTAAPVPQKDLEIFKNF
The following applies: at 0.1 µM.

Test [19] addresses T7, cAMP-dependent protein kinase catalytic subunit PRKX (Homo sapiens). Particulars: at 1 µM.
Test [20] has as its target Rho-associated protein kinase 1 (Homo sapiens) (UniProt Q13464). The following applies: at 0.1 µM.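 Further: values are mean percent inhibition of ROCK1.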

The text below walks through data of ChEMBL document CHEMBL1961873, “Compounds: GSK PKIS; Assays: Nanosyn kinase panel” (2012).

Chain of Protein kinase C beta type (Homo sapiens) (P05771 2-671 limits assumed): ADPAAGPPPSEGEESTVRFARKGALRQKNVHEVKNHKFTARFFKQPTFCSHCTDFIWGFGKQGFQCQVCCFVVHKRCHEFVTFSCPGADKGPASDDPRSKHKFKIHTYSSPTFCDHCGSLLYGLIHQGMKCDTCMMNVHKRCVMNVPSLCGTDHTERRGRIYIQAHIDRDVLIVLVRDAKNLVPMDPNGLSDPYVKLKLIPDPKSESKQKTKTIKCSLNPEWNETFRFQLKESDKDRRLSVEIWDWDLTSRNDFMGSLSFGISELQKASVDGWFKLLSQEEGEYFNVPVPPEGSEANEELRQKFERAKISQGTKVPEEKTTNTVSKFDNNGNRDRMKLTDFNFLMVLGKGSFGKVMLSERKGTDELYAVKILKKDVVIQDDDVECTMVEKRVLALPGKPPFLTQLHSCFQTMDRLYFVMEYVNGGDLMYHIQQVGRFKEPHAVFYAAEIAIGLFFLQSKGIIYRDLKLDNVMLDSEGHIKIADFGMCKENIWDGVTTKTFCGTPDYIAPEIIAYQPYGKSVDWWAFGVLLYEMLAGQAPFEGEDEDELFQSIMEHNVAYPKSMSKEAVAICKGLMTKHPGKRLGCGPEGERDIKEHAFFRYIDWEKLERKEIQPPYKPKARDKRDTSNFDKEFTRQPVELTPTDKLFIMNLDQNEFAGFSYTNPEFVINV
Chain of Protein kinase C theta type (Homo sapiens) (Q04759 whole entry, looked up): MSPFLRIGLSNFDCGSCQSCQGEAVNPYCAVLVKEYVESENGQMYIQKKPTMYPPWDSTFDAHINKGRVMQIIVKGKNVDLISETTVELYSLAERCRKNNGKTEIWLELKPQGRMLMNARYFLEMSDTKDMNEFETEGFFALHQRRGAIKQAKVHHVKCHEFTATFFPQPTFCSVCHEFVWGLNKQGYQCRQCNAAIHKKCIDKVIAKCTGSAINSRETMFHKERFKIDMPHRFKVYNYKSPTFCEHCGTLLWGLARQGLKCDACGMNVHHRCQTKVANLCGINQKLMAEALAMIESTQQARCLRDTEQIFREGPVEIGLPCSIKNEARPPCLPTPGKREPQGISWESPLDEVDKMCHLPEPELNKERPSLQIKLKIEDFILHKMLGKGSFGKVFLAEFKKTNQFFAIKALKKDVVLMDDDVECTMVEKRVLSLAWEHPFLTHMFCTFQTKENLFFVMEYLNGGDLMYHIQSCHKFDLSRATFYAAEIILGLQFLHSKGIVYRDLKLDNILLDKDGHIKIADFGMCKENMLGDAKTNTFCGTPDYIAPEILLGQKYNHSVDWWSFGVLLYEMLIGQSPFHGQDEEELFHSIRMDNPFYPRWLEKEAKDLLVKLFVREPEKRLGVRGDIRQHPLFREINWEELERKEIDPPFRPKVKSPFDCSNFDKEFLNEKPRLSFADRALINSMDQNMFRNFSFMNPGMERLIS
Chain of Rho-associated protein kinase 1 (Homo sapiens) (Q13464 2-1354 limits assumed): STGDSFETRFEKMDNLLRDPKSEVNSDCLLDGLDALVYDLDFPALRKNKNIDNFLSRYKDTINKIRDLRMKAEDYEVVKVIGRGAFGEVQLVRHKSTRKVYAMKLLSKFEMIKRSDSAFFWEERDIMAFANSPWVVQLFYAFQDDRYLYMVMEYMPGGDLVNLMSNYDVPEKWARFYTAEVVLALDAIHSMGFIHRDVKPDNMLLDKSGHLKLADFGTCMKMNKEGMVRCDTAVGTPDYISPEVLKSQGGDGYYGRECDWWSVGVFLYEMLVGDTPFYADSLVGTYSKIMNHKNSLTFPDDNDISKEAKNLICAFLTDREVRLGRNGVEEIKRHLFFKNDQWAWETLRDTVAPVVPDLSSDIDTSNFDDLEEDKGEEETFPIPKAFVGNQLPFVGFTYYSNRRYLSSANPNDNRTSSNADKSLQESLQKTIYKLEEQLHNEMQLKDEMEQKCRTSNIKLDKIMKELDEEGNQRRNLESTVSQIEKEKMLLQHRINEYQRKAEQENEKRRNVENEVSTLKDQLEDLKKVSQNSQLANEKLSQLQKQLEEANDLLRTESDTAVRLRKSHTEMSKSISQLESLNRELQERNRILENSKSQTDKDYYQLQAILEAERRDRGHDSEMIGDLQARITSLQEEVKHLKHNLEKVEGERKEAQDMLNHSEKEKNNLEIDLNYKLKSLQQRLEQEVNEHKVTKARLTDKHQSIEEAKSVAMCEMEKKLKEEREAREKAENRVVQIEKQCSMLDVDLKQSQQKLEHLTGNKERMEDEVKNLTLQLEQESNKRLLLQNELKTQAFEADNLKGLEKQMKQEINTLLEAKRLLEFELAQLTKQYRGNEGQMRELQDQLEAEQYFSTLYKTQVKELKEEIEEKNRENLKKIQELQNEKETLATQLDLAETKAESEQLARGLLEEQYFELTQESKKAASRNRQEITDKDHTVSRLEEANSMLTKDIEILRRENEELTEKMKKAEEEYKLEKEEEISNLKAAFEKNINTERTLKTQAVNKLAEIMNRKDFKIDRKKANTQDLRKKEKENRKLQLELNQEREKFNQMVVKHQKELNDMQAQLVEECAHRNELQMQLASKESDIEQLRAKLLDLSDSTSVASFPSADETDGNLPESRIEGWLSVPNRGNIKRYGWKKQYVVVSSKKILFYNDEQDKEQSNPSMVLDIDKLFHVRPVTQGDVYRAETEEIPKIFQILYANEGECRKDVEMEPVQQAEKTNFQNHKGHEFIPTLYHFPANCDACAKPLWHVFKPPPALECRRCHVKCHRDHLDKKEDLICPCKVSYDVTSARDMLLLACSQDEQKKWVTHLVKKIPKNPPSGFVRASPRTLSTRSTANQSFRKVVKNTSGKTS

Broadly, the inhibition is the change of the read-out against control, counted positive when it falls. As for `CN(C)CCCNc1nccc(-c2c(-c3ccc(F)cc3)nn3cc(C(F)(F)F)ccc23)n1`, the inhibition is 4.68% in test [1]; 0.91% in [2]; 2.26% in test [3]; 0.23% in test [4]; 0.19% in test [5]; 0.57% in [6]. Moreover, the inhibition was 3.33% in test [7]; -1.67% in test [8]; 0.04% in test [9]; -1.36% in [10]; 0.34% in test [11]; -1.49% in test [12]. The inhibition in test [13] is -0.32%; in test [14], 1.15%; in [15], 3.76%; in [16], 1.88%; in test [17], 3.07%; in [18] it was 1.15%. Also, the inhibition in [19] is -0.47%; in test [20], 0.76%.
For the compound `Cc1ccc(C(=O)NC(C)C)cc1-c1ccc(C(=O)NCC2CC2)cc1`, the inhibition in test [1] was -2.88%; in test [2] it was -0.44%; in test [3], -0.8%; in [4] it was -1.25%; in test [5], -1.29%; in test [6], -0.65%. Besides, the inhibition in [7] was -0.9%; in [8] it was -3.39%; in test [9], -3.57%; in test [10], -1.97%; in test [11], -0.88%; in test [12], -3.09%. The inhibition in test [13] is -2.84%; in test [14], -3.24%; in [15], -2.98%; in [16] it was -1.45%; in test [17], -0.98%; in [18], -1.5%. The inhibition in test [19] was -1.51%; in [20] it was -1.38%.
